# Data published in PubChem BioAssay AID1851 (National Center for Advancing Translational Sciences (NCATS), 2009).
# Where “and” joins values, the source holds several entries; their conditions need not be identical. Equal entries are not always repeated. Among all 16,000 compounds or so, about 4,000 (25%) were called active. Roughly 26% stayed inconclusive and do not appear here. Calls come from the whole dose curve; as a rule, active = well fitted curve in the direction sought with a large enough effect; inconclusive = small, poorly fitted or top-dose-only effect, or effect the other way; inactive = no such curve, though single readings can be large or run the other way. Only a sample is shown. A structure can be active in one record and inactive in another.
# Target: Cytochrome P450 2C9 (Homo sapiens) (UniProt P11712)
# Sequence (P11712 whole entry, looked up): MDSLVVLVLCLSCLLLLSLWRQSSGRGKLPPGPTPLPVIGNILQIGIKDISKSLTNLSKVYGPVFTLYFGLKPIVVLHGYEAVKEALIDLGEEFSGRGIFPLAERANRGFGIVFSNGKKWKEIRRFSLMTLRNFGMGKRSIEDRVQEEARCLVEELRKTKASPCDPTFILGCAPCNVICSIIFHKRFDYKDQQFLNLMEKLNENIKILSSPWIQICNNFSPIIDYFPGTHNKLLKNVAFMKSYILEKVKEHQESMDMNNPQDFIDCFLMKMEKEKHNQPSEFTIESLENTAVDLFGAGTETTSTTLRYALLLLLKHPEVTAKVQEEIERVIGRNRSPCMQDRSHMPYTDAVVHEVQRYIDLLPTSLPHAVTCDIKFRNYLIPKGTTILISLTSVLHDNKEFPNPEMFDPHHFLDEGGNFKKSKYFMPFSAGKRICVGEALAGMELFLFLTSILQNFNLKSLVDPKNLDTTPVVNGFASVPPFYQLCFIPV
# Experiment: Cytochrome panel assay with activity outcomes
# Conditions: recombinant CYP, pro-luciferin dealkylation, luminescence, p450-cyp2c9; series mostly up to 57.1 µM
# Procedure: The P450 gene superfamily is involved in the metabolism and clearance of xenobiotics. This assay used various human CYP P450 isozymes to measure the dealkylation of various pro-luciferin substrates to luciferin. The luciferin is then measured by luminescence after the addition of a luciferase detection reagent. Pro-luciferin substrate concentration in the assay was equal to its KM for its CYP P450 isozyme. Inhibitors and some substrates limit the production of luciferin, and decrease measured luminescence.
# NCGC Assay Protocol Summary:
# 1, Reagent, 2 uL, Isozyme and Pro-Luciferin
# 2, Library compounds, 23 nl, 40 uM to 0.24 nM dilution series
# 3, Controls, 23 nl, Isozyme specific inhibitor
# 4, Reagent, 2 uL, NADPH regeneration solution
# 5, Incubation time, 60 min, Isozyme specific temperature
# 6, Reagent, 4ul, Detection reagent
# 7, Incubation time, 20 min, Isozyme specific temperature
# 8, Detection, 1 sec, ViewLux luminescent read
# The luciferase-based P450-GloTM Screening Systems were obtained from Promega (Madison, WI) for CYP 1A2 (V9770), CYP 2C9 (V9790), CYP2 C19 (V9880), CYP 2D6 (V9890), and CYP 3A4 Luciferin-PPXE (V9910) and were adapted for 1,536-well microplates and an automated protocol. The control compounds furafylline for 1A2 (F124), sulfaphenazole for CYP 2C9 (S0758), ketoconazole for CYP 2C19 (K1003), quinidine for 2D6 (Q3625), and ketoconazole for 3A4 (K1003) were purchased from Sigma Aldrich (St. Louis, MO). Recombinant P450 enzymes were obtained from baculovirus constructs expressed in insect cells (BD/Gentest).
# Medium-binding white solid Kalypsys plates used. Mixtures kept on ice. 1A2: 10 nM 1A2, 100 uM Luc-ME, 100 mM KPO4; 2C9: 10 nM 2C9, 100 uM Luc-H, 25 mM KPO4; 2C19: 5 nM 2C19, 10 uM Luc-H EGE, 50 mM KPO4; 2D6: 5 nM 2D6, 30 uM Luc-ME EGE, 100 mM KPO4; 3A4: 10 nM, 25 uM Luc-PPXE. All amounts are reflected in their final concentration, working concentration is 2x.
# NADPH regeneration solution: 1.3 mM NADP+, 3.3 mM glucose-6-phosphate, 3.3 mM MgCl2, 0.4 U/mL glucose-6-phosphate dehydrogenase for all isozymes, 200 mM KPO4 for 3A4. Mixture prepared at RT but kept on ice during automated run.
# RT incubation in auxilliary plate hotel for 1A2, 2D6, and 3A4; 37C for 2C9 and 2C19.
# Keywords: P450, CYP1A2, CYP2C19, CYP2C9, CYP2D6, CYP3A4, Luciferase, MLSMR, MLSCN, NIH Roadmap, qHTS, NCGC
# % is set by controls: 0 for no effect and ±100 for the full control effect.
Compound,"activity, negative = inhibition",AC50
C#C[C@@]1(O)CC[C@@H]2[C@@H]3CCC4=CC(=O)CC[C@@]4(C)[C@H]3CC[C@]21C,inactive,
C[C@@]12C(=O)OC(=O)[C@]1(C)[C@H]1CC[C@@H]2O1,inactive,
O=C(C1CC(=O)N(C2CCCC2)C1)N1CCC2(CC1)OCCO2 (configuration not stated),inactive,
O=C(Nc1ccccc1)N1CC2(CCN(C(=O)Oc3ccccc3)CC2)C1,inactive,
CCN1C[C@@]2(COC)[C@H]3[C@@H](OC)[C@H]4C1[C@@]3([C@H](OC)C[C@@H]2O)[C@H]1C[C@@]2(O)[C@@H](OC(=O)c3ccccc3)[C@@H]1[C@@]4(OC(C)=O)[C@H](O)[C@@H]2OC,inactive,
COC(=O)N1CCN(C(=O)Cc2ccc(Cl)c(Cl)c2)[C@H](CN2CCCC2)C1,,inactive and 12.6 µM (active)
c1ccc(N2CCC3(CCNCC3)CC2)cc1,inactive,
CN(C)CC/C=C1\c2ccccc2Sc2ccc(Cl)cc21,7.34% [at 11.4 µM] (inactive),
COc1ccc2c(c1)CCC1[C@@H]2CCC2(C)[C@@H](NCCCCCCN3C(=O)C=CC3=O)CC[C@@H]12 (some centres not stated),inactive,
CN(N=O)C(=O)N[C@H]1C(O)OC(CO)[C@@H](O)[C@H]1O (some centres not stated),inactive,
Cc1nc(-c2ccc(-c3ccc(C(=O)N4CCc5cc6c(cc54)C4(CCN(C)CC4)CO6)cc3)c(C)c2)no1,,inactive and 7.94 µM (active)
O=[N+]([O-])c1cc([As](=O)(O)O)ccc1O,inactive,
COCCCn1c(N)c(C(=O)Nc2sc3c(c2C(=O)OC)CCCC3)c2nc3ccccc3nc21,,2.24 µM (active)
CCCCN(CCCC)CCC(O)c1cc2c(Cl)cc(Cl)cc2c2cc(C(F)(F)F)ccc12 (configuration not stated),4.34% [at 25.6 µM] (inactive),
CC(C)c1nccn1Cc1ccc(Cl)cc1Cl,-23.6% [at 11.4 µM] (inactive),
c1ccc2c(c1)OC[C@@H](C1=NCCN1)O2,,inactive and 31.6 µM (active)
CC(C)CC(=O)C[C@H](O)C(Cl)(Cl)Cl,-21.3% [at 11.4 µM] (inactive),
COc1ccc2c(c1)C13CCCC[C@@H]1C(C2)N(C)CC3 (some centres not stated),-5.05% [at 25.6 µM] (inactive),
O=C(O)C(O)(c1ccc(-c2ccccc2)cc1)c1ccc(-c2ccccc2)cc1,,3.16 µM (active)
C(=C/c1ccccc1)/CN1CCN(CCOC(c2ccccc2)c2ccccc2)CC1,,5.01 µM (active)
CN1C(=O)C(=Cc2ccc(N3CCCCCC3)o2)C(=O)N(C)C1=S,,7.94 µM (active)
CC(C)[N+](C)(CCC(C(N)=O)(c1ccccc1)c1ccccc1)C(C)C,inactive,
NC(N)=NN=Cc1c(Cl)cccc1Cl,inactive,
O=C(O)[C@@H]1[C@H](C(=O)O)[C@]2(Cl)C(Cl)=C(Cl)[C@@]1(Cl)C2(Cl)Cl,-24.4% [at 11.4 µM] (inactive),
CC[n+]1c(/C=C/N(C)c2ccccc2)sc2ccc(Cl)cc21,inactive,

Compound,"activity, negative = inhibition",AC50
CCCN1CCC[C@@H]2Cc3nc(N)ncc3C[C@H]21,inactive,
O=C(Nc1ccccc1)N1CCC2(CC1)CCN(C(=O)Oc1ccccc1)CC2,inactive,
COC(=O)[C@@H]1[C@@H]2C[C@H]3c4[nH]c5cc(OC)ccc5c4CCN3C[C@@H]2C[C@H](OC(=O)/C=C\c2cc(OC)c(OC)c(OC)c2)[C@H]1OC,inactive,
O=c1[nH]c(=O)n(CCc2ccc(F)cc2)c(O)c1C=NCCCN1CCOCC1,inactive,
CSCC[C@@H](N)P(C)(=O)O,21.1% [at 11.4 µM] (inactive),
CC[C@@H]1CN2CCc3cc(OC)c(OC)cc3[C@H]2C[C@@H]1C[C@@H]1NCCc2cc(O)c(OC)cc21,inactive,
CCCN(CCC)[C@H]1CCc2c(F)ccc(O)c2C1,inactive,
C=Cn1ccnc1P(=S)(c1nccn1C=C)C1CCCCC1,,11.2 µM (active)
N#CC(C#N)=Cc1ccc(O)c(O)c1,,7.94 µM (active)
CN(C)CCCNc1c2c(nc3ccc(Cl)cc13)CCCC2,6.4% [at 11.4 µM] (inactive),
CC(=O)[C@@H]1CC[C@H]2[C@H]3CC[C@H]4C[C@@H](O)CC[C@]4(C)[C@@H]3CC[C@]12C,,2 µM (active)
c1ccc(CN2CCN(Cc3ccc4c(c3)OCCO4)CC2)cc1,inactive,
Cc1o[nH]c(=O)c1C[C@@H](N)C(=O)O,inactive,
C[N+]1(C)C2CC[C@H]1CC(OC(=O)[C@@H](CO)c1ccccc1)C2 (some centres not stated),8.36% [at 11.4 µM] (inactive),
COc1cc2c(cc1O)[C@H]1Cc3ccc(OC)c(O)c3CN1CC2,inactive,
N[C@@H](Cn1oc(=O)[nH]c1=O)C(=O)O,inactive,
CC(C)(C)NC[C@H](O)c1cc(Cl)c(N)c(Cl)c1,inactive,
O=c1cc(-c2ccc(O)cc2)oc2c([C@H]3O[C@@H](CO)[C@@H](O)[C@@H](O)[C@@H]3O)c(O)cc(O)c12,-15% [at 25.6 µM] (inactive),
O=C(O)/C=C\c1ccc[c]([Sb](=[O])([OH])[OH])c1,12.8% [at 11.4 µM] (inactive),
Cn1ccnc1,inactive,
NC(=O)CN1C[C@@H](O)CC1=O,inactive,
c1cncc([C@@H]2CCCCN2)c1,inactive,
CC(C)c1ccc(C(c2c(O)c3ccccc3oc2=O)c2c(O)c3ccccc3oc2=O)cc1,,3.16 µM (active)
O=C(Nc1ccc(C(F)(F)F)cc1)c1cccn(Cc2ccc3c(c2)OC(F)(F)O3)c1=O,,8.91 µM (active)
O=c1oc(Cl)c(Cl)c2ccccc12,,15.8 µM (active)

Compound,"activity, negative = inhibition",AC50
NCCc1c[nH]c2ccc(C(N)=O)cc12,inactive,
COc1ccc(C(=O)OC2C[C@H]3CC[C@@H](C2)N3C)cc1OC (some centres not stated),inactive,
O=C(CCN1CC2CCC(CC2)C1)c1cccs1,-7.86% [at 11.4 µM] (inactive),
N#Cc1ccc(CN2CC[C@@]3(CCCN(C(=O)Oc4ccccc4)C3)C2)cc1,inactive,
COc1cc([C@H]2c3cc4c(cc3[C@@H](O)[C@@H]3COC(=O)[C@H]23)OCO4)cc(OC)c1OC,,1.26 µM (active)
c1ccc(N2CCCC3(CCNCC3)C2)cc1,inactive,
O=C(C[n+]1ccc2ccccc2c1)c1ccc2ccc3ccccc3c2c1,16.4% [at 11.4 µM] (inactive),
O=C(O)Cc1ccc([N+](=O)[O-])cc1[N+](=O)[O-],11.5% [at 11.4 µM] (inactive),
O=C(Nc1cccc(C(F)(F)F)c1)c1cccn(Cc2ccc3c(c2)OC(F)(F)O3)c1=O,,3.16 µM (active)
CNC(=S)NC1CC2CCCC(C1)N2CC(C)C (configuration not stated),inactive,
CCCN(CCC)[C@@H]1CCc2ccc(O)cc2C1,inactive,
C[C@H]1CN(C2CCC(C#N)(c3ccc(F)cc3)CC2)CC[C@@]1(C(=O)O)c1ccccc1 (some centres not stated),inactive,
COc1cc2c(cc1O)C[C@@H]1c3c(cc(O)c(OC)c3-2)CCN1C,-4.78% [at 11.4 µM] (inactive),
NC(N)=Nc1ccc2[nH]c3c(c2c1)C[C@]1(O)[C@@H]2Cc4ccc(O)c5c4[C@]1(CCN2CC1CC1)[C@@H]3O5,inactive,
O=C(CCCN1CCC2(CC1)C(=O)NCN2c1ccccc1)c1ccc(F)cc1,inactive,
c1ccc2sc(C3(N4CCCCC4)CCCCC3)cc2c1,inactive,
CC(=O)N1CCC2(CC1)CC(=O)c1cc(OCC(=O)N3CCN(C)CC3)ccc1O2,inactive,
c1ccc2nc(N3CCNCC3)ccc2c1,inactive,
CCNC(=O)[C@@H]1O[C@@H](n2cnc3c(N)ncnc32)[C@@H](O)[C@H]1O,inactive,
Cc1cc(OCC(=O)OC(C)C)c2c3c(c(=O)oc2c1)CCCC3,,2 µM (active)
C[C@H](NC(C)(C)C)C(=O)c1cccc(Cl)c1,inactive,
O=C(Nc1ccc(F)cc1F)c1cccnc1Oc1cccc(C(F)(F)F)c1,inactive,
C[N+]1(C)CCO[C@](O)(c2ccc(-c3ccc([C@]4(O)C[N+](C)(C)CCO4)cc3)cc2)C1,inactive,
NC(=NCCc1ccc(I)cc1)SCCCc1cnc[nH]1,inactive,
CN1CCC(c2c[nH]c3ccc(O)cc23)CC1,inactive,

Compound,"activity, negative = inhibition",AC50
COc1cc(N)c(Cl)cc1C(=O)N[C@@H]1CN2CCC1CC2,,12.6 µM (active)
Cc1cc(C)c(-n2c(O)c(C=NCCN3CCOCC3)c(=O)[nH]c2=O)c(C)c1,inactive,
CCC1C(=O)OCC1Cc1cncn1C (configuration not stated),,15.8 µM (active)
CC[N+](CC)(CC)CCOc1cccc(OCC[N+](CC)(CC)CC)c1OCC[N+](CC)(CC)CC,inactive,
Cc1ccc(S(=O)(=O)NCC2CCC(C(=O)N3CCC4(CC3)OCCO4)CC2)cc1 (configuration not stated),inactive,
CN1CCC2(CC1)CCN(C(=O)Oc1ccccc1)CC2,inactive,
O=C(O)[C@H]1C[C@@H]1[C@H](NP(=O)(c1ccccc1)c1ccccc1)c1ccccc1,inactive,
C/C=C1\C[N@@+]2(C)CC[C@@]34C(=C(C=O)[C@H]1C[C@H]32)Nc1ccccc14,inactive,
CC(C)CN1CC2(CCN(C(=O)c3ccncc3)CC2)C1,inactive,
CCC[C@@](C)(COC(N)=O)COC(=O)NC(C)C,inactive,
CN=C(NC#N)NCCSCc1nc[nH]c1C,inactive,
O=C(/C=C\c1ccc(Cl)cc1)N[C@@]12CCC(=O)[C@@H]3Oc4c(O)ccc5c4[C@@]31CCN(CC1CC1)[C@@H]2C5,,15.8 µM (active)
CCC1(CCSC(=N)N)C(=O)NC(=O)NC1=O,12.6% [at 11.4 µM] (inactive),
CC[C@H](C(=O)[C@H](C)[C@H](O)[C@H](C)CCc1ccc(C)c(O)c1C(=O)O)[C@H]1O[C@](CC)([C@@H]2CC[C@@](O)(CC)[C@H](C)O2)C[C@H]1C,inactive,
O=C(O)[C@@H]1C[C@H]1[C@@H](NP(=O)(c1ccccc1)c1ccccc1)c1ccccc1,inactive,
CC1(C)N=C(N)N=C(N)N1c1cccc(C(=O)Nc2ccc(S(=O)(=O)F)cc2)c1,14.9% [at 11.4 µM] (inactive),
CCCN(CCC)C(=O)Cc1c(-c2ccc(Cl)cc2)nc2c(Cl)cc(Cl)cn12,inactive,
CC[C@@H](CO)NC(=O)[C@H]1C=C2c3cccc4c3c(cn4C)C[C@H]2N(C)C1,inactive,
CC[C@H](Oc1ccc(Cl)cc1)C(=O)OC1C[C@H]2CC[C@@H](C1)N2C (some centres not stated),,0.1 µM (active)
COc1cc(CNC(=O)CCCC/C=C\C(C)C)ccc1O,,1.26 µM (active)
CP(=O)(O)C1=CCNCC1,inactive,
NC(N)=Nc1ccc2[nH]c3c(c2c1)C[C@]1(O)[C@@H]2Cc4ccc(O)c5c4[C@]1(CCN2CC1CC1)[C@H]3O5,inactive,
